31 molecules from PubChem BioAssay AID743358 (Broad Institute, 2014) can be followed below.

Structures are written as SMILES. The source made the active and inactive calls.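 How the source made its calls: active means ATP signal drop in HepG2 cells with fitted half-maximal concentration at most twice the top tested dose; inconclusive means flat curve losing 30 to 70% signal, or poor fit; inactive means the rest.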

This experiment can be described thus: viability loss in HepG2 liver cells – cell-based, luminescence, dry powder, set 9, cytotoxicity control, dose response (AID 743358). The conditions noted are these: ATP luminescence, 72 h; series mostly up to 26 µM.
As for `COC(=O)c1ccc(N2CCN(C(=O)c3ccc4c(c3)OCO4)CC2)cc1`, the molecule was called inactive. On to `CNS(=O)(=O)c1ccc(N2CCN(C(=O)c3ccc4c(c3)OCO4)CC2)cc1`, for which the outcome was inactive. In the case of `CCC(=O)N1CC[C@@H]2[C@@H](CO)N(C)c3ccc(-c4ccc(F)cc4)cc3[C@@H]21`, the result was inactive. Take `CN1c2ccc(-c3cccc(F)c3)cc2[C@H]2[C@H](CCN2C(=O)Cc2cccnc2)[C@H]1CO`: the call was inactive.

Take `CC(=O)c1ccc(N2CC3(CN(C(=O)c4ccc5c(c4)OCO5)C3)C2)cc1`: the call was inactive. As for `CC(=O)c1ccc(N2CCN(C(=O)c3ccccc3F)CC2)cc1`, the call was inactive. `CC(=O)c1ccc(N2CCN(C(=O)c3ccc4c(c3)OCO4)[C@H](C)C2)cc1`: the molecule was called inactive. In the case of `CC(C)NC(=O)N1CC[C@@H]2[C@@H](CO)N(C)c3ccc(-c4ccc(F)cc4)cc3[C@@H]21`, the call was inactive. Next, `CN1c2ccc(-c3cccc(F)c3)cc2[C@H]2[C@H](CCN2C(=O)CCCCCCC(=O)O)[C@H]1CO`: “inactive”; `CCCNC(=O)N1CC[C@@H]2[C@@H](CO)N(C)c3ccc(-c4ccc(F)cc4)cc3[C@@H]21`: “inactive”. For `COCC(=O)N1CC[C@@H]2[C@@H](CO)N(C)c3ccc(-c4cccc(F)c4)cc3[C@@H]21`, the result was inactive.

As to `COc1ccc(NC(=O)N2CC[C@@H]3[C@@H](CO)N(C)c4ccc(-c5cccc(F)c5)cc4[C@@H]32)cc1`, the molecule was classed as inactive. To `CN1c2ccc(-c3cccc(F)c3)cc2[C@H]2[C@H](CCN2C(=O)c2ccc3c(c2)OCO3)[C@@H]1CO` belongs “inactive”; to `CN(C)C(=O)c1ccc(N2CCN(C(=O)c3ccc4c(c3)OCO4)CC2)cc1`, “inactive”. Next, `CN1c2ccc(-c3ccc(F)cc3)cc2[C@H]2[C@H](CCN2C(=O)Nc2ccc(F)cc2)[C@H]1CO`: “inactive”; `CC(=O)c1ccc(NCCNC(=O)c2ccc3c(c2)OCO3)cc1`: “inactive”. As to `CCCCCCCC(=O)N1CC[C@@H]2[C@@H](CO)N(C)c3ccc(-c4cccc(F)c4)cc3[C@@H]21`, the outcome was inactive. Take `COc1ccccc1NC(=O)N1CC[C@@H]2[C@@H](CO)N(C)c3ccc(-c4ccc(F)cc4)cc3[C@@H]21`: the outcome was inactive.

For the molecule `CN1c2ccc(-c3ccc(F)cc3)cc2[C@H]2[C@H](CCN2C(=O)Cc2cccnc2)[C@H]1CO`, the outcome was inactive. To `CN1c2ccc(-c3ccc(F)cc3)cc2[C@H]2[C@H](CCN2C(=O)Nc2cc(F)ccc2F)[C@H]1CO` belongs “inactive”.

Consider `COc1ccc(NC(=O)N2CC[C@@H]3[C@@H](CO)N(C)c4ccc(-c5ccc(F)cc5)cc4[C@@H]32)cc1`, for which the result was inactive. Consider `CN1c2ccc(-c3cccc(F)c3)cc2[C@H]2[C@H](CCN2C(=O)Cc2ccccc2)[C@H]1CO`, for which the result was inactive. Next, `CN1c2ccc(-c3cccc(F)c3)cc2[C@@H]2[C@@H](CCN2C(=O)c2ccc3c(c2)OCO3)[C@H]1CO`: “inactive”; `CC(=O)c1ccc(N2CCN(C(=O)c3ccc4c(c3)OCO4)CC2)cc1`: “inactive”; `CC(=O)c1ccc(N2CCN(C(=O)c3ccccc3Cl)CC2)cc1`: “inactive”.

In the case of `CNC(=O)c1ccc(N2CCN(C(=O)c3ccc4c(c3)OCO4)CC2)cc1`, the outcome was inactive. With `CN1c2ccc(-c3cccc(F)c3)cc2[C@@H]2[C@@H](CCN2C(=O)c2ccc3c(c2)OCO3)[C@@H]1CO`, the result was inactive.

In the case of `CN1c2ccc(-c3cccc(F)c3)cc2[C@H]2[C@H](CCN2C(=O)CCCCCCN)[C@H]1CO`, the molecule was classed as inactive. On to `COc1ccccc1C(=O)N1CCN(c2ccc(C(C)=O)cc2)CC1`, for which the call was inactive. In the case of `COc1ccccc1NC(=O)N1CC[C@@H]2[C@@H](CO)N(C)c3ccc(-c4cccc(F)c4)cc3[C@@H]21`, the molecule was called inactive. Next, `CN1c2ccc(-c3ccc(F)cc3)cc2[C@H]2[C@H](CCN2C(=O)Cc2ccccn2)[C@H]1CO`: “inactive”.
